From PubChem BioAssay
Abeta rescue: A-beta toxicity reversal in yeast; yeast expressing A-beta42, growth rescue, OD600, 48 h; response scale: 0% DMSO, 100% iron-clioquinol control; Potency, µM (titrated, usually from 46.1 µM), usual class: activators; 0.063% of 410,000 active; AID 1347071; further: nearly all actives have a fitted effect of over 55% in size
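Yeast A-beta toxicity model in growth medium with pinned compounds, 48 h at 30 C; growth read as absorbance at 600 nm. Normalized to FeCl3/clioquinol equimolar mix (positive) and DMSO (negative).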
FUS yeast rescue: suppressors of FUS proteinopathy in yeast | Potency, µM (highest dose often 76.6 µM), actives largely listed as activators | 0.24% of 390,000 active | AID 1347120 | S. cerevisiae FUS-expressing, growth rescue, OD600, 24 h;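 further: plate controls were DMSO vehicle for no effect and reference control for full effect; nearly all actives have a fitted effect of over 55% in size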
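Yeast expressing FUS under galactose induction, OD 0.005 in 2% galactose medium; compounds in a dilution series, 24 h at 30C. Growth rescue by absorbance at 600 nm; CP55940 positive control, DMSO negative.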
TDP-43 yeast inh: rescues yeast growth from TDP-43 toxicity. TDP-43 expressing yeast growth rescue, BacTiter-Glo, 24 h. Potency, µM (doses to about 46.1 µM), inactives show at the top dose growth rescue (activation), hits mostly activators. 1.8% of 410,000 active. AID 652104; further: % of control where 0% means no effect; nearly all actives have a fitted effect of over 50% in size
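Growth rescue of TDP-43-toxic yeast measured as ATP luminescence (BacTiter-Glo). Cells grown to mid-log in raffinose, induced in galactose at OD600=0.02, exposed to compound 24 hr at 30 deg C.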
aSyn rescue: inhibitors of alpha-synuclein toxicity in yeast. Yeast expressing alpha-synuclein, growth rescue, BacTiter-Glo, 24 h. Potency, µM (titrated, usually from 46.1 µM), without a hit: at the top dose growth rescue (activation), most hits filed as activators. 0.14% of 370,000 active. AID 652106; further: % of control where 0% means no effect; nearly all actives have a fitted effect of over 65% in size
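Galactose-induced alpha-syn yeast (OD600=0.02, raffinose-pregrown) + pinned cpd, 24 hr, 30 deg C; growth by BacTiter-Glo luminescence. Growth restoration scores as activation.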
Mito fusion yeast: mitochondrial division inhibition or fusion activation | 0.23% of 320,000 active | Potency, µM (series often up to 46.1 µM), for the others: top-dose growth rescue (activation), actives largely listed as activators | S. cerevisiae fusion-defective mutant growth rescue, CellTiterGlo 48 h; further: % of control where 0% means no effect; nearly all actives have a fitted effect of over 45% in size
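Luminescent cell viability in 1536-well qHTS format served as the measure of rescued growth in ts fusion-mutant S. cerevisiae cultured on non-fermentable YPEG for 48 hours at 37C.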
* = called active by the depositor; ! = not confirmed by another sample; [ ] = another dose, or the depositor's remark. The list is not random: actives were taken first. Their share in the collection is about 2.2%. The call rests on the fitted dose curve; in most records, active means well fitted curve in the direction sought with a large enough effect; inconclusive means small, poorly fitted or top-dose-only effect, or another doubt; inactive means no such curve, though single readings can be large; an effect the other way counts as inactive or inconclusive. Potency means the concentration at half of the fitted maximal effect.

For COc1ccc(C(C)(O)c2nc(-c3ccccc3)cs2)cc1 (stereo unspecified) the results were Abeta rescue inconclusive, FUS yeast rescue inactive, TDP-43 yeast inh 8.9µM* and aSyn rescue inconclusive.
For C[C@H](O)[C@@H]1CN2CCc3c([nH]c4cccc(-c5ccccc5)c34)[C@@H]2C[C@@H]1N(C)CC1CCCCC1 the results were FUS yeast rescue inactive.
For CCCNC(=O)c1ccc(COc2cccc3ccccc23)o1 the results were Abeta rescue inactive, FUS yeast rescue inactive, TDP-43 yeast inh 18µM*, aSyn rescue -8% and Mito fusion yeast 27%.
`CCCCC(C)Sc1nc2c([nH]1)c(=S)n(C)c(=O)n2C` (stereo unspecified) gave Abeta rescue inactive, TDP-43 yeast inh inconclusive and aSyn rescue 0%.
Screening CCC(=O)N(Cc1ccco1)c1nc(-c2ccc(OC)cc2)cs1 returned Abeta rescue inactive, FUS yeast rescue inactive, TDP-43 yeast inh 11%, aSyn rescue 5% and Mito fusion yeast -4%.
`Cc1ccccc1OCc1nc(-c2cccnc2)no1` gave Abeta rescue inactive, FUS yeast rescue inactive, TDP-43 yeast inh 11µM*, aSyn rescue 11% and Mito fusion yeast 0%.
For C#CCOc1c(Br)cc(C2C(C(=O)OC)=C(C)NC3=C2C(=O)c2ccccc23)cc1OCC (stereo unspecified) the results were Abeta rescue inactive, FUS yeast rescue inactive and TDP-43 yeast inh 15%.
`FC(F)(F)c1cccc(NC(=S)NCC2COc3ccccc3O2)c1` (stereo unspecified) gave Abeta rescue inactive, FUS yeast rescue inactive, TDP-43 yeast inh 35µM*, aSyn rescue -29% and Mito fusion yeast -12%.
Screening N#Cc1ccc(/C=C2\CC3(OC(=O)C4CCCC4)CCCN2C3)cc1 (stereo unspecified) returned FUS yeast rescue inactive.
For NNC(=O)c1ccc(C(=O)N(c2ccccc2)c2ccccc2)cc1 the results were aSyn rescue -20%.
Screening Cc1nc(NCc2ccccn2)c2c3c(sc2n1)CCCC3 returned Abeta rescue inactive, FUS yeast rescue inactive, TDP-43 yeast inh 22%, aSyn rescue 0% and Mito fusion yeast 20µM*.
For COc1cc(C#Cc2c(-c3cncn3C)n(C)c3ccc(-c4cnc(OC)nc4)cc23)cc(OC)c1 the results were Abeta rescue inactive, FUS yeast rescue inactive, TDP-43 yeast inh 11µM*, aSyn rescue 14% and Mito fusion yeast inconclusive.
`Cc1ccc(C)c(Cn2c(C3CC(=O)N(c4ccccc4C)C3)nc3ccccc32)c1` (stereo unspecified) gave Abeta rescue inactive, FUS yeast rescue inconclusive and TDP-43 yeast inh 4%.
For CC1(C(=O)OCC(=O)NCc2ccc(Cl)cc2)CC1(Cl)Cl (stereo unspecified) the results were Abeta rescue inactive, TDP-43 yeast inh 14µM* and aSyn rescue 10%.
For Cc1ccc(S(=O)(=O)C(CNS(=O)(=O)c2ccc(F)c(C(F)(F)F)c2)c2ccco2)cc1 (stereo unspecified) the results were Abeta rescue inactive, FUS yeast rescue inactive and TDP-43 yeast inh 4µM*.
Cc1cccc(OCC(=O)Nc2ccc3nc(C)sc3c2)c1 was read as Abeta rescue inactive, FUS yeast rescue inactive, TDP-43 yeast inh 2.5µM*, aSyn rescue -39% and Mito fusion yeast -4%.
Screening C(=N\Nc1nc(-c2ccccn2)nc2ccccc12)/c1ccccc1 returned aSyn rescue 13µM* and Mito fusion yeast -4%.
COc1ccc(-c2cc3ccccc3[nH]2)cc1 was read as Abeta rescue inactive, FUS yeast rescue inactive, TDP-43 yeast inh 1%, aSyn rescue -10% and Mito fusion yeast 6%.
`Cc1cccc(NC(=S)/N=C(\N)Nc2nc(C)c3ccc(C)cc3n2)c1` gave Abeta rescue inactive, FUS yeast rescue inactive, TDP-43 yeast inh inconclusive, aSyn rescue -1% and Mito fusion yeast -2%.
`Cc1nc2ccc(C(=O)Nc3ccccc3Cl)cc2s1` gave Abeta rescue inactive, FUS yeast rescue inactive, TDP-43 yeast inh 11µM*, aSyn rescue 0% and Mito fusion yeast -1%.
Screening COc1cc2c(NC3CCN(C)CC3)nc(N3CCCN(C)CC3)nc2cc1OCC1CCCCN1 (stereo unspecified) returned aSyn rescue 9%.
CC(=O)N/C(N)=N/c1nc(=O)c2ccccc2s1 was read as Abeta rescue inactive, FUS yeast rescue inactive, TDP-43 yeast inh 7%, aSyn rescue 6% and Mito fusion yeast -4%.
Screening CC[C@]12c3[nH]c4ccccc4c3CCN1C(=O)C(CC(=O)NC/C=C(\C)CCC=C(C)C)C[C@@H]2C(=O)N1CCN(C(=O)C2CC2)CC1 (stereo partly specified) returned Abeta rescue inactive, FUS yeast rescue 18µM*, TDP-43 yeast inh 0% and aSyn rescue -10%.
CC1CCc2onc(C(=O)N3CCN(c4ccc(Cl)cc4)CC3)c2C1 (stereo unspecified) was read as Abeta rescue inactive, FUS yeast rescue inactive and TDP-43 yeast inh 0%.
Screening CC(C)C[C@H](NC1(C(=O)NCCc2c[nH]c3ccccc23)CCN(C)CC1)C(=O)NCCCc1ccccc1 returned FUS yeast rescue inactive.
For O=C(CSc1nc2c([nH]c3ccccc32)c(=O)n1-c1ccccc1)N1CCCc2ccccc21 the results were Abeta rescue inactive, FUS yeast rescue inactive and TDP-43 yeast inh -1%.
For CN(C(=O)CSc1nc2ccc(NC(=O)c3ccco3)cc2s1)c1ccccc1 the results were Abeta rescue inactive, FUS yeast rescue inconclusive and TDP-43 yeast inh 22%.
Screening COCCNC[C@@]12CO[C@H](c3ccc(Cl)cc3)N1[C@@H](c1ccc(Cl)cc1)SC2 returned FUS yeast rescue inactive.
Cc1ccc(NC(=O)c2nc(S(=O)(=O)Cc3ccccc3C)ncc2Cl)cc1C was read as Abeta rescue inactive, FUS yeast rescue inactive, TDP-43 yeast inh 4%, aSyn rescue 18% and Mito fusion yeast -37%.
`Cc1ccc(-c2ccc(CCC(=O)O)n2-c2cccc(C)c2C)cc1` gave Abeta rescue inactive, FUS yeast rescue inconclusive and TDP-43 yeast inh -91%.
`C[C@]12c3[nH]c4ccc(Cl)cc4c3CCN1C(=O)[C@@H](CC(=O)NCC13CC4CC(CC(C4)C1)C3)C[C@@H]2C(=O)N1CCOCC1` gave Abeta rescue inactive, FUS yeast rescue inconclusive, TDP-43 yeast inh 20% and aSyn rescue 11%.
N#Cc1cccc(S(=O)(=O)N2CCN(S(=O)(=O)c3ccc4c(c3)OCCO4)CC2)c1 was read as aSyn rescue -6%.
Screening CCc1nnc(NC(=O)c2ccc(S(=O)(=O)N(CC(C)C)CC(C)C)cc2)o1 returned Abeta rescue inactive, FUS yeast rescue inactive, TDP-43 yeast inh inconclusive, aSyn rescue 22µM* and Mito fusion yeast 16%.
For O=[N+]([O-])c1cc(F)c2cccnc2c1O the results were Abeta rescue inconclusive, FUS yeast rescue inactive, TDP-43 yeast inh 4µM*, aSyn rescue inconclusive and Mito fusion yeast -20%.
For CCCOc1ccc(Oc2nc(NCC(C)C)nc(N(C)C)n2)nn1 the results were Abeta rescue inactive, FUS yeast rescue inactive and TDP-43 yeast inh -4%.
